Compound activity (PubChem)
These entries were drawn from the full list.
aSyn 5UTR act = Activators via SNCA 5'UTR binding, MLPCN. 7.1% of 300,000 active. activity score, % (tested at 7.5 µM), hits read low. alpha-synuclein 5'UTR reporter, activators screen; in the data active = activity score below about -60%
A number is an active result; n = inactive.

SMILES | aSyn 5UTR act
CCCN1CN=C(Nc2nc3ccccc3o2)NC1 | -112.9
Cn1cc([N+](=O)[O-])c(C(=O)Nc2sc3c(c2C#N)CCC3)n1 | n
CC(=O)c1cccc(NC(=O)NC2CCCCCCC2)c1 | -70
O=c1c(Cl)c(O)c2cccc3c4ccccc4n1c23 | -64.3
O=C(Nc1ccncc1)c1sc2ccccc2c1Cl | -97
Cc1ccc2nc(N/N=C/c3ccco3)cc(C)c2c1 | -186
Cc1cc(N)c(NC2=CC(=O)CC(C)(C)C2)cc1C | -107.7
CC(/C=N/NC(=O)CSc1ccccn1)=C\c1ccc(C(C)C)cc1 | -254
COc1ccc(-c2nsc3c(N4CCCCC4)ncnc23)cc1 | n
N#CCSc1ccc(-c2nc3ccccc3[nH]2)cn1 | -239
Nc1c(-c2cccc(Cl)c2)cnc2c(-c3ccccc3)cnn12 | -243
Cc1ccc(-c2ccnc3c(Cl)c(C)nn23)cc1 | n
Cc1ccccc1C1=NC(c2ccc(F)cc2F)ON1 (stereo unspecified) | -90.0
Cc1ccc(/C=N/NC(=O)c2ccc3ccccc3c2)s1 | -131.7
CCCCNC(=S)Nc1ccc(SC(F)F)cc1 | -164
COc1ccccc1NC(=O)Cn1nnc(C(=O)NCc2cccs2)c1N | n
COc1ccc(Nc2cc(C)c3ccccc3n2)cc1 | -100.9
Cc1cccc(CSc2cn(CC(=O)N3CCOCC3)c3ccccc23)c1 | -129.9
CC(C)(C)C(=O)/C=C/c1ccc(Oc2ccccc2)cc1 | -155.5
Cc1ccccc1C(=O)NC(=S)NCCc1ccccc1 | -65.8
COC(=O)c1c(NC(=O)c2cccnc2)sc(C(=O)N(C)C)c1C | -84
O=[N+]([O-])c1ccc(/C=N/N/C(=N/c2ccccn2)c2ccccn2)cc1 | -125.2
Cc1cc(/C=C2\SC(=S)NC2=O)c(C)n1-c1cccc(O)c1 | -111
Oc1ccccc1/C=N/N1CCN(c2ccccn2)CC1 | -114.9
Nc1c(C(=O)c2ccc(Cl)cc2)oc2ccccc12 | -111
SMILES | aSyn 5UTR act
COc1ccc(C2=Nn3c(nnc3-c3ccco3)SC2)cc1OC | n
CC(C)(C)c1ccc(-c2noc(-c3ccno3)n2)cc1 | -120.2
COC(=O)c1ccc(C2OCC(C)(C)CO2)cc1 | -135
Cc1ccccc1C(=O)Nc1ccc(N2CCCC2)cc1 | -154
Cc1c(Br)c(C(=O)N2CCc3ccccc32)nn1C | -127
Cc1cc(C)n(CC(O)COc2ccc3ccccc3c2)n1 (stereo unspecified) | -113.9
COC(=O)CNC(=O)C1(C)C=CCN1C(=O)c1ccccc1 (stereo unspecified) | -74
COc1ccc(-c2c(C)nc3c(-c4ccc(F)cc4)cnn3c2N)cc1 | -143
COc1ccc2nc(SCC(=O)Nc3ccc4sc(C)nc4c3)c(C#N)cc2c1 | -147.8
COc1ccc(NS(=O)(=O)c2cc(NC(=O)c3ccc(C)o3)ccc2N2CCCCC2)cc1 | -62
Clc1ccc2nc3c4ccccc4cnn3c2c1 | -160
Cc1sc(NC(=O)c2ccc(Cl)s2)c(C(N)=O)c1C | -284
COc1ccccc1-c1cnn2c(NCc3ccccc3)cc(C)nc12 | -75
CC(C)(C)c1ccc(OCc2ccc(C(=O)Nc3cccnc3)o2)cc1 | -169.5
COc1ccccc1-c1noc(-c2ccncc2)n1 | -73.9
COc1cc(/C=C/c2cc[n+](C)cc2)ccc1OCC(=O)Nc1ccccc1 | -76.4
COc1cc2c(cc1OC)C(c1cccs1)N(C(=S)NC(C)C)CC2 (stereo unspecified) | -73.7
CN1/C(=C\C(=O)c2cccc([N+](=O)[O-])c2)Sc2ccccc21 | -83
O=C1C2C(C(=O)N1/N=C/c1cccc([N+](=O)[O-])c1)C1C=CC2C12CC2 (stereo unspecified) | -153
CCOC(=O)c1ccc(NC(=O)c2ccccc2C)cc1 | -156
COc1ccc(Nc2sc(C(=O)Nc3cccc(Cl)c3)c(N)c2C(=O)Nc2ccccc2OC)cc1 | -67
CCCCOC(=O)/C(=C/c1cn(C)c2ccccc12)NC(=O)c1ccc(OC)cc1 | -100
CCc1ccc(Oc2coc3cc(OCC(=O)Nc4cc(C)ccc4C)ccc3c2=O)cc1 | n
CC(=O)c1ccc(NS(=O)(=O)c2cccc(C)c2)cc1 | -127
Cc1ccc(N=Cc2nc(-c3ccco3)oc2O)cc1 | -69
SMILES | aSyn 5UTR act
Cc1cc(C)c(C(=O)CN2C(=O)NC3(CCCCC3)C2=O)cc1C | -73
Cc1cc(-c2nc3ncccc3o2)ccc1N | -111
COc1ccc(Nc2nccc3c2nnn3C)cc1 | -144.2
CC(C)NC(=O)c1cc(-c2ccc(Br)cc2)on1 | -124.3
Cc1cccn2cc(-c3ccc(F)cc3)nc12 | -88.0
Cc1cccc2c1-c1sc(C(=O)Nc3nccs3)cc1CO2 | -213.2
CC(=O)Nc1sc(C)c(C)c1C(=O)Nc1ccc(C)cc1 | -66
O=C(CSc1ccccc1)Nc1nc2ccccc2[nH]1 | -132
O=[N+]([O-])c1ccccc1N/N=C/c1ccccc1 | -231
COc1cc(C2c3cc4c(cc3C(OC3OC5COC(c6cccs6)OC5C(O)C3O)C3COC(=O)C23)OCO4)cc(OC)c1O (stereo unspecified) | n
CCOC(=O)c1ccc(NC(=O)c2cc3c(s2)CCC3)cc1 | -154
CCN(CC)C(=O)CSC(=Nc1ccccc1F)NC#N | -109
CCOC(=O)Cn1c(=NC(=O)c2ccc([N+](=O)[O-])s2)sc2ccccc21 | -180
CN(C)/C=N/c1cnc(C(=O)c2ccc(Cl)cc2)n1C | -202.0
c1ccc(-c2nnsc2Sc2ccccn2)cc1 | -90.6
COc1ccc(-n2c(C)cc(/C=C3/SC(=S)N(C)C3=O)c2C)cc1 | -85.4
CC1CCCCC1NC(=O)/C=C/c1nc2ccccc2s1 (stereo unspecified) | -148
O=C(COc1ccccc1Cl)NCc1ccccc1 | -72.3
CC(=O)c1ccc(NCCC(=O)c2ccccc2)cc1 | -82
COc1ccc(-c2cc3ncc(C(C)=O)c(C)n3n2)cc1 | -137.2
Cn1cccc1C(=O)OCc1ccc(C(C)(C)C)cc1 | -140.9
CCN(C(=O)c1cc2ccccc2oc1=O)c1ccccc1 | -123.8
CCC(=O)NC(c1ccccc1)c1nc2ccccc2[nH]1 (stereo unspecified) | -79
CCSc1nnc(-c2ccc(OC)cc2)o1 | -186
CCCCSc1nnc(-c2ccc(C)cc2)n1C | -109
SMILES | aSyn 5UTR act
C=CCN(C(=O)C1=NN(C2CCS(=O)(=O)C2)C(=O)CC1)c1nc(-c2ccc([N+](=O)[O-])cc2)cs1 (stereo unspecified) | -135
CC(C)C(=O)N1CCN(c2ccc(NC(=O)c3ccc4c(c3)OCCO4)cc2Cl)CC1 | -109.2
CCC(=O)Nc1cccc(NC(=O)c2cc3ccccc3o2)c1 | -168
O=C(Nc1ccc(Cl)c(Cl)c1)C1=Cc2ccccc2OC1 | -202
O=C(Nc1ccc(CN2CCOCC2)cc1)c1ccc(F)cc1 | -116.8
CCn1cc([N+](=O)[O-])c(C(=O)Nc2ccc3c(c2)OCCO3)n1 | -69
O=C(CSc1nnc2ccccn12)N1CCc2ccccc21 | -98
COc1ccccc1/C=C1\SC(=O)N(CCC(=O)NNC(=O)c2ccccc2Cl)C1=O | -74
COc1ccc(C(=O)/C=C/c2cccs2)c(OC(=O)c2cccc([N+](=O)[O-])c2)c1 | -366.0
Cc1ccc(C(=O)Nc2ncc3c(Cl)cccc3n2)cc1 | n
CCn1ccc(C(=O)Nc2ccccc2SC)n1 | -174.8
